Compound activity deposited in PubChem by several laboratories.
Sampled rows, rich in hits. Any-hit rate of the full collection: about 4.6%.
ADAM10 inh – inhibitors of human ADAM10; O14672; recombinant ADAM10, EDANS/DABCYL FRET peptide cleavage, 3 h; inhibition, % at 7 µM; 0.62% of 370,000 active;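 active means inhibition above a per-campaign cutoff equal to the mean of compounds falling between control-based bounds plus 3 SD, cut at about 20% in these data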;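 further: 0% = DMSO wells while the 100% control is not disclosed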
GRIN3A LBD mod – NR3A (human) ligand-binding domain modulation | NR3A LBD differential scanning fluorimetry, Tm shift; 0% = protein alone, 100% = glycine-bound protein | 2.5% of 340,000 active | Tm shift relative to glycine control, % at 25 µM;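 active means melting temperature shift of at least 10% of the positive control shift, at one fixed dose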
ADAM17 inh – ADAM17 inhibition, QFRET primary screen. P78536. recombinant ADAM17, EDANS/DABCYL FRET peptide cleavage. 0.83% of 370,000 active. inhibition, % at 6.95 µM;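 active means inhibition above the mean of compounds lying between control limits plus 3 SD, set per campaign, cut at about 8.5% in these data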;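 further: 0% = DMSO-only wells as the low control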
FAS-TE inh – inhibitors of human fatty acid synthase thioesterase domain; 0.67% of 360,000 active; inhibition, % at 15 µM; recombinant FAS-TE, OMFH fluorogenic substrate, fluorescence endpoint; AID 602261;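 active means compounds whose normalised, plate-corrected inhibition of enzyme fluorescence in the single-dose primary screen is 50% or more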;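 further: 0% = DMSO with enzyme and 100% = substrate without enzyme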
KLK7 zymogen act – activators of human kallikrein-7 zymogen. purified proKLK7, EDANS-DABCYL substrate fluorescence; 100% is mature enzyme control, 0% vehicle. AID 652039. P49862. 0.9% of 370,000 active. activation, % at 7 µM;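 active means activation above the mean of all tested compounds plus 3 SD, computed per campaign excluding outliers beyond control limits, cut at about 13% in these data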
Target sequence (P49862 whole entry, looked up): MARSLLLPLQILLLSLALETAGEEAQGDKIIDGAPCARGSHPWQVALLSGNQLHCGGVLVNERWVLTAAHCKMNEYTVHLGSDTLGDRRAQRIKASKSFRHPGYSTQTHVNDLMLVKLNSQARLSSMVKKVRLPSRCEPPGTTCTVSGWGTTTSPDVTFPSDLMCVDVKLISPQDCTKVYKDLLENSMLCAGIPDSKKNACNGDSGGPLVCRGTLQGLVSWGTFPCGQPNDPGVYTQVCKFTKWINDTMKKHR
An asterisk follows results filed as active; x = no result shown.

SMILES | ADAM10 inh | GRIN3A LBD mod | ADAM17 inh | FAS-TE inh | KLK7 zymogen act
C=CCNc1cccc2c1S(=O)(=O)N[C@H](Cc1ccccc1)CO2 | -6.8 | x | -0.5 | x | 0.4
CCOC(=O)c1c(CSc2ccccc2)n(C)c2ccc(O)c(CN3CCOCC3)c12 | -0.9 | 14.1* | 2.8 | -1.6 | 0.5
COC(=O)CCCn1cc(CN2CC=CS2(=O)=O)nn1 | -6.7 | x | -5.3 | x | -0.4
O=C(Nc1ccc2nsnc2c1)c1ccc2c(c1)OCO2 | x | 14.1* | x | 2.5 | x
CC(=O)c1cccc(NC(=O)C(C)OC(=O)c2cc(C)oc2C)c1 (stereo unspecified) | -3.1 | 1.3 | 6.1 | -1.2 | 0.9
Nc1c(S(=O)(=O)c2ccccc2)c2nc3ccccc3nc2n1/N=C/c1ccco1 | -267.2 | 12.7* | -75.7 | 23.7 | -5.7
CN1CCC(=NNC(=O)CSc2ccc(Cl)cc2)CC1 | -4.4 | 21.0* | -4.2 | -7.3 | -0.3
CCOC(=O)C1=C(C(=O)OCC)C2N(Cc3ccc(Br)cc3)c3ccccc3[C@@]23C[C@@H](C(=O)OC)N(S(=O)(=O)c2ccc(C(F)(F)F)cc2)C3=N1 (stereo partly specified) | 4.3 | x | 8.5 | x | -0.8
CCOC(=O)[C@]12CCCC=C1N(CCCOC)C(=O)[C@@H]2CC(=O)NCC1CCCCC1 | -9.7 | x | -3.6 | x | -0.4
O=C1[C@H]2[C@@H](c3ccc(Cl)cc3)N3C(=O)N(c4cccc(F)c4)C(=O)[C@@]3(Cc3ccc(Cl)cc3)[C@H]2C(=O)N1C1CCCCC1 | x | 13.8* | x | 95.8* | x
O=c1c2ccccc2oc2ccc(-c3ccc4[nH]ccc4c3)cc12 | 14.2 | 18.4* | 4.5 | 22.6 | -3.9
O=C(Nc1ccc2c(c1)Cc1ccccc1-2)c1cccnc1 | 12.0 | 21.4* | 2.1 | 1.5 | -0.3
COc1ccc(S(=O)(=O)NCc2cn3c(C)csc3n2)cc1F | -4.3 | 4.2 | -1.7 | -4.9 | -0.1
Cc1cc(NC(=O)COC(=O)CCNS(=O)(=O)c2cccc(C(F)(F)F)c2)no1 | -7.5 | -2.1 | -0.1 | -7.4 | 0.4
Nc1ccc2nc(-c3ccc(-c4nc5ccc(N)cc5[nH]4)cc3)[nH]c2c1 | -24.5 | 17.9* | -11.6 | x | -20.1
Cc1ccc(S(=O)(=O)N2CCN(C(=O)c3cc(S(=O)(=O)N4CCOCC4)ccc3Cl)CC2)c(C)c1 | -2.4 | 12.0* | 0.6 | 17.2 | 1.1
C#CCCCN([C@@H](CC(C)C)C(=O)OC)S(=O)(=O)c1ccc(F)cc1Br | 5.2 | x | 0.8 | x | 0.0
CCN1C(=O)[C@H]2[C@@H](c3ccc(C)cc3)N3C(=O)N(c4cccc(F)c4)C(=O)[C@@]3(Cc3ccc(Cl)cc3)[C@H]2C1=O | 9.3 | -4.1 | 3.5 | 44.0 | 0.1
O=[N+]([O-])c1ccc2nc(-c3ccc(Cl)cc3)[nH]c2c1 | -84.6 | 28.3* | -22.4 | 16.7 | 0.1
O=C(O)C(Cc1ccccc1)N1C(=O)c2ccccc2C1=O (stereo unspecified) | -3.4 | -1.1 | -7.2 | -4.2 | -0.1
Cn1cc([N+](=O)[O-])c(C(=O)Nc2cc(Oc3ccccc3)cc([N+](=O)[O-])c2)n1 | 4.1 | 9.0 | 1.5 | 18.7 | -0.3
CC1=C(C(=O)NC2CCC(C)CC2)C2(CCC(C)CC2)OC1=O (stereo unspecified) | -4.4 | 13.5* | 4.6 | 0.7 | -0.5
Cc1cc(Cl)ccc1Nc1ncccc1C(N)=O | 5.5 | 151.0* | 4.1 | 18.9 | -0.3
COc1ccc(C(=O)Nc2cc3c(cc2OC)CCCC3)cc1Br | 0.6 | 11.4* | -4.3 | 34.5 | -0.5
Nc1c(C(=O)Nc2ccccc2)c2nc3ccccc3nc2n1-c1ccc(O)cc1 | -13.6 | 20.8* | -13.6 | 2.6 | -0.1
SMILES | ADAM10 inh | GRIN3A LBD mod | ADAM17 inh | FAS-TE inh | KLK7 zymogen act
CCOc1ccc(-c2ccc(/C=C3/C(=N)N4C(C)=CSC4=NC3=O)o2)c([N+](=O)[O-])c1 | -5.1 | 2.6 | -0.3 | 6.1 | 0.3
O=C(Cn1nc(-c2ccccc2)c2ccccc21)Oc1ccccc1 | 5.9 | x | 6.6 | x | x
O=C(Nc1nc2ccc(Cl)cc2s1)c1ccc(N2CCCCC2)c([N+](=O)[O-])c1 | -7.2 | 15.0* | -8.1 | -4.2 | 0.3
CCCCNc1nc(Nc2ccc(C)c(Cl)c2)c2cnn(C)c2n1 | -5.8 | 15.4* | -2.3 | 30.9 | -0.5
COc1ccc(-c2c(-c3cc(OC)cc(OC)c3)sc3ccc(OC)cc23)cc1 | 5.3 | 12.9* | -0.8 | 26.5 | -2.0
Cc1ccc(NC(=O)Nc2ccc3c(c2)OCO3)c(Br)c1 | 1.3 | 18.6* | -0.1 | 1.5 | 0.5
CCOC(=O)c1sc(NC(=O)c2sccc2C)cc1C | -159.4 | 11.0* | -22.8 | 14.1 | 0.5
COc1cccc(/C=N/NC(=O)CSc2ccccc2C)c1O | -4.3 | -2.0 | -2.1 | 6.0 | -2.7
Cc1ccc(C)c(C(=O)NC(C)CCc2ccccc2)c1 (stereo unspecified) | -1.1 | -0.6 | -0.1 | -2.4 | -0.6
COc1cc(/C=C2/SC(=O)N(CC(=O)N3CCCC3)C2=O)ccc1Oc1ccc([N+](=O)[O-])cn1 | -2.8 | 13.0* | 1.2 | 13.8 | -0.2
CC(C)(C)c1ccc(Oc2cccc(C3CC(=O)C(C4NCCc5ccccc54)C(=O)C3n3cncn3)c2)cc1 (stereo unspecified) | 6.1 | -5.6 | -0.3 | 3.3 | -0.2
O=[N+]([O-])c1ccc(/C=C/C2=NN(c3ccccc3)C(c3ccco3)C2)o1 (stereo unspecified) | -14.1 | 198.8* | -6.7 | 28.1 | -0.5
Clc1ccc(CN2CCN(c3ncc(Cc4ccccc4)cn3)CC2)cc1 | -1.6 | x | 7.3 | x | 0.3
C[C@@H]1CCN(C2CC2)S(=O)(=O)c2ccc(N3CC[C@@H](N(C)C)C3)cc2O1 | -0.8 | x | -4.6 | x | -0.2
O=C(NCCc1ccc(Cl)cc1)Nc1cccc(Cl)c1 | 17.1 | 20.5* | 6.1 | 37.4 | -0.2
O=C(O)c1ccccc1C(=O)Nc1ccc(Nc2ccc([N+](=O)[O-])cc2[N+](=O)[O-])cc1 | 13.6 | 10.0* | 1.6 | 2.8 | -0.1
Cc1ccc2nc(-c3ccc(NC(=O)COC(=O)c4ccco4)cc3)sc2c1 | -79.4 | -8.3 | -15.5 | -9.4 | -5.4
Nc1ccc2nc(-c3cccc(-c4nc5ccc(N)cc5[nH]4)n3)[nH]c2c1 | 0.6 | -6.2 | -3.6 | 3.4 | -1.7
C#CCN1CC(COc2ccccc2)Oc2cccc(Oc3ccc(C(C)C)cc3)c2S1(=O)=O (stereo unspecified) | -8.8 | x | -3.2 | x | -0.3
S=C(NCCC(c1ccccc1)c1ccccc1)Nc1ccccc1Cl | 19.6 | -2.6 | 8.4 | 19.9 | 0.2
CCCC/C=C1/[C@H](CC)N(C)C2=N[C@@H](c3ccccc3)CC(=O)N21 | -2.7 | x | -5.6 | x | x
O=C(c1cc(S(=O)(=O)N2CCCCC2)ccc1Cl)N1CCOCC1 | -3.2 | 1.2 | -1.3 | -3.7 | 0.1
Nc1nc(N2C(=O)C3CC=CCC3C2=O)nn1-c1ccccc1 (stereo unspecified) | 4.4 | -2.4 | -0.9 | -1.8 | 0.4
O=C(/C=C/c1ccc(Cl)cc1)Nn1c(-c2cccs2)nc2ccccc2c1=O | 0.6 | 13.5* | 0.1 | 1.8 | 0.2
O=C(Nc1ccc(OC(F)(F)F)cc1)Nc1nc2ncccn2c1-c1ccc(C(F)(F)F)cc1 | -133.6 | x | -34.1 | x | 6.1
CC(=O)/C(=N\Nc1ccccc1)Sc1nnc(-c2ccccc2)n1-c1ccccc1 | -7.2 | -6.5 | -4.8 | -1.7 | -0.6
C[C@H](NS(=O)(=O)c1ccc([N+](=O)[O-])cc1)C(=O)NCCNC(=O)[C@@H](C)NS(=O)(=O)c1ccc([N+](=O)[O-])cc1 | -8.7 | x | -6.4 | x | x
CCOC(=O)c1[nH]c2ccc(F)cc2c1NC(=O)C1=COCCO1 | -27.0 | 19.7* | -8.7 | 1.7 | 0.1
Cc1ccc(C(=O)N2CCOCC2)cc1S(=O)(=O)N1CCCC1 | -2.6 | 11.1* | -1.0 | -3.2 | 0.0
CSC1=Nc2ccccc2N=C(N2CCCC2)C1 | -2.4 | x | 0.0 | x | -0.3
